Several values for one entry are separate records, joined by “and”; a condition that tells them apart may be missing. Equal values may be shown once. The source holds several records for some structures; these can differ, active in one and inactive in another. Activity calls are given as the source filed them. Rule for the calls: active = hit-call score of the fitted dose curve at least 0.9, where 1 is the maximum; inactive = score below 0.9.

Experimental findings from PubChem BioAssay (EPA / NIEHS) are described below.

The target of assay [1] is Transcription factor E2F1 (Homo sapiens) (UniProt Q01094). Nature of the assay: ATG_E2F_CIS: Attagene CIS-FACTORIAL HepG2 Assay for human E2F Transcription Factor 1 (AID 2282935). Conditions: HepG2 Attagene cis-reporter, E2F reporter RNA transcripts; actives raise or lower the signal. The procedure, abridged:
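Measures reporter transcript levels via RT-PCR with capillary electrophoresis detection in HepG2 cells harboring cis-regulated reporter units; 24 h post-dose; bidirectional curve fitting with DMSO as baseline.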

Assay [2] can be described thus: ATG_E_Box_CIS: Attagene CIS-FACTORIAL HepG2 Assay for human Enhancer Box (E-box) (AID 2282936). The conditions noted are these: HepG2 E-box cis-reporter transcription, actives raise or lower the signal. The procedure, abridged: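 First, HepG2 cells receive multiple cis-regulated reporter constructs by transient transfection. Next, chemicals are applied for 24 h. Finally, reporter mRNA is quantified via RT-PCR and capillary electrophoresis, with DMSO as baseline.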

Assay [3] can be described thus: ATG_M_61_CIS: Attagene CIS-FACTORIAL HepG2 Assay for M61 Transcription Factor (Internal Marker) (AID 2282937). Conditions: HepG2 Attagene CIS-FACTORIAL M61 internal marker reporter; actives raise or lower the signal. An outline of the steps: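 Using transiently transfected HepG2 liver cells, reporter transcript levels were assessed 24 h post-dosing by RT-PCR and capillary electrophoresis. Changes in either direction were fitted relative to DMSO controls.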

Assay [4] in a line: ATG_EGR_CIS: Attagene CIS-FACTORIAL HepG2 Assay for human Early Growth Response 1 (EGR1) (AID 2282938). Conditions: HepG2 Attagene CIS-FACTORIAL EGR reporter mRNA; actives raise or lower the signal. An outline of the steps: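 Fluorescent capillary-electrophoresis signal of reporter cDNA fragments serves as read-out. HepG2 cells bear transiently transfected cis-promoter reporter units and are exposed 24 h; gain- or loss-of-signal is fitted against DMSO.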

A short description of assay [5]: ATG_M_19_CIS: Attagene CIS-FACTORIAL HepG2 Assay for M19 Transcription Factor (Internal Marker) (AID 2282939). The conditions noted are these: HepG2 Attagene CIS-FACTORIAL M19 internal marker reporter; actives raise or lower the signal. An outline of the steps:
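Readout: fluorescent reporter-transcript fragments by capillary electrophoresis after RT-PCR. Human HepG2 liver cells carried transfected MRTU constructs reporting endogenous transcription-factor activity; exposure 24 h. Gain or loss of signal fitted relative to DMSO.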

Assay [6] is described as follows: ATG_ERE_CIS: Attagene CIS-FACTORIAL HepG2 Assay for Estrogen Response Element (ERE) (AID 2282940). Conditions: HepG2 ERE cis-reporter, Attagene RNA transcript; actives raise or lower the signal. The procedure, abridged: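 Readout: reporter mRNA induction by RT-PCR, FAM-labelled primer extension, HpaI digestion and capillary electrophoresis, 24 h after dosing transfected HepG2 cells. Endogenous transcription factors act on cis-element-regulated reporters. Gain or loss fitted against DMSO.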

Assay [7] can be described thus: ATG_Ets_CIS: Attagene CIS-FACTORIAL HepG2 Assay for human Erythroblast Transformation Specific (ETS) (AID 2282941). The conditions noted are these: HepG2 ETS cis-reporter transcription, actives raise or lower the signal. The procedure, abridged:
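After transient cis-reporter transfection, HepG2 cells receive test chemical for 24 h. Reporter mRNA levels, measured by RT-PCR and capillary electrophoresis fluorescence, are analysed bidirectionally relative to the DMSO baseline.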

The target of assay [8] is Hepatocyte nuclear factor 3-beta (Homo sapiens) (UniProt Q9Y261). Nature of the assay: ATG_FoxA2_CIS: Attagene CIS-FACTORIAL HepG2 Assay for human Forkhead box A2 (FOXA2) (AID 2282942). Conditions: HepG2 cis-reporter transcription factor activity, 24 h; actives raise or lower the signal. An outline of the steps:
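Fluorescence signal of reporter cDNA fragments, separated by capillary electrophoresis, reflects endogenous transcription factor activity in transfected HepG2 after 24 h. Both increases and decreases fitted against DMSO.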

Assay [9] can be described thus: ATG_FoxO_CIS: Attagene CIS-FACTORIAL HepG2 Assay for human Forkhead box O (FoxO) (AID 2282943). Conditions: HepG2 Attagene cis-reporter, FoxO element, mRNA; actives raise or lower the signal. An outline of the steps:
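HepG2 cells transiently transfected with cis-element-driven reporter units report endogenous FoxO activity. After 24 h chemical exposure, reporter mRNA quantified by RT-PCR, fluorescent labeling, HpaI digestion and capillary electrophoresis; bidirectional fit versus DMSO.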

The nature of assay [10]: ATG_GATA_CIS: Attagene CIS-FACTORIAL HepG2 Assay for human GATA Binding Protein (AID 2282944). Conditions: HepG2 GATA cis-element reporter, Attagene multiplex mRNA; actives raise or lower the signal. The procedure, abridged:
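Read-out: fluorescent reporter mRNA fragments resolved by capillary electrophoresis after RT-PCR. Human liver HepG2 cells carried transiently transfected cis-regulated reporter constructs; chemicals incubated 24 h; gain or loss of signal fitted relative to DMSO.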

The nature of assay [11]: ATG_GLI_CIS: Attagene CIS-FACTORIAL HepG2 Assay for human Zinc Finger Protein GLI1 (AID 2282945). The conditions noted are these: HepG2, Attagene cis-factorial reporter mRNA, GLI element; actives raise or lower the signal. An outline of the steps:
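Transiently transfected HepG2 cells report endogenous transcription factor activity via cis-element-driven reporter units. After 24 h compound exposure, reporter mRNA was measured by RT-PCR with capillary electrophoresis; bidirectional fitting against DMSO baseline.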

The target of assay [12] is Bile acid receptor (Homo sapiens) (UniProt Q96RI1). Nature of the assay: ATG_IR1_CIS: Attagene CIS-FACTORIAL HepG2 Assay for human Nuclear Receptor Subfamily 1 Group H Member 4 (NR1H4), IR1 submotif (AID 2282946). The conditions noted are these: IR1 reporter transcription, actives raise or lower the signal. An outline of the steps:
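HepG2 cells transiently transfected with multiple cis-promoter-driven reporter units to measure endogenous transcription factor activity; 24 h exposure. Reporter mRNA read by RT-PCR, FAM labelling, HpaI digestion and capillary electrophoresis. Bidirectional fit versus DMSO.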

Assay [13] can be described thus: ATG_GRE_CIS: Attagene CIS-FACTORIAL HepG2 Assay for human Glucocorticoid Response Elements (GRE) (AID 2282947). The conditions noted are these: HepG2 GRE cis-reporter, Attagene multiplex mRNA; actives raise or lower the signal. The procedure, abridged: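 Endogenous transcription factor activity is read through cis-element reporter constructs transiently transfected into HepG2 cells. After 24 h treatment, labelled RT-PCR products are resolved by capillary electrophoresis; DMSO sets baseline for bidirectional curve fitting.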

Assay [14] can be described thus: ATG_ISRE_CIS: Attagene CIS-FACTORIAL HepG2 Assay for human Interferon Regulatory Factor 1 (IRF1) binding to an Interferon-Stimulated Response Element (ISRE) (AID 2282948). Conditions: HepG2 ISRE cis-reporter (Attagene), mRNA transcription readout; actives raise or lower the signal. The procedure, abridged:
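Quantitation relies on labelled RT-PCR fragments separated by capillary electrophoresis. Human HepG2 cells bearing cis-promoter reporter constructs were treated 24 h; DMSO served as baseline for bidirectional fitting.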

The nature of assay [15]: ATG_M_32_CIS: Attagene CIS-FACTORIAL HepG2 Assay for M32 Transcription Factor (Internal Marker) (AID 2282949).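 Note: background control marker of the multiplexed CIS panel rather than a real target.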 Conditions: HepG2 Attagene cis-factorial M32 reporter, mRNA; actives raise or lower the signal. An outline of the steps:
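Internal background marker read-out: RT-PCR/capillary electrophoresis fluorescence of reporter transcripts from transiently transfected HepG2 cells after 24 h chemical exposure. Activity fitted bidirectionally relative to DMSO negative control.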

Assay [16] in a line: ATG_M_06_CIS: Attagene CIS-FACTORIAL HepG2 Assay for M06 Transcription Factor (Internal Marker) (AID 2282950). The conditions noted are these: HepG2 Attagene CIS-FACTORIAL M06 internal marker reporter; actives raise or lower the signal. An outline of the steps: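 Terse: HepG2, transient MRTU transfection (FuGene 6), 24 h dosing; total RNA, oligo(dT) RT, PCR, FAM label, HpaI cut, capillary electrophoresis; bidirectional fit vs DMSO baseline; background-control endpoint.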

Assay [17] deals with Hypoxia-inducible factor 1-alpha (Homo sapiens) (UniProt Q16665). As to the kind of experiment: ATG_HIF1a_CIS: Attagene CIS-FACTORIAL HepG2 Assay for human Hypoxia Inducible Factor 1 (HIF1A) (AID 2282951). The conditions noted are these: HepG2 Attagene cis-factorial HIF1a reporter transcription; actives raise or lower the signal. The procedure, abridged: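 Endogenous-TF cis reporter readout, human HepG2 cells, 24 h incubation; mRNA detected via RT-PCR and capillary electrophoresis fluorescence; DMSO-normalised bidirectional fitting.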
Sequence of Hypoxia-inducible factor 1-alpha (Homo sapiens) (Q16665 whole entry, looked up): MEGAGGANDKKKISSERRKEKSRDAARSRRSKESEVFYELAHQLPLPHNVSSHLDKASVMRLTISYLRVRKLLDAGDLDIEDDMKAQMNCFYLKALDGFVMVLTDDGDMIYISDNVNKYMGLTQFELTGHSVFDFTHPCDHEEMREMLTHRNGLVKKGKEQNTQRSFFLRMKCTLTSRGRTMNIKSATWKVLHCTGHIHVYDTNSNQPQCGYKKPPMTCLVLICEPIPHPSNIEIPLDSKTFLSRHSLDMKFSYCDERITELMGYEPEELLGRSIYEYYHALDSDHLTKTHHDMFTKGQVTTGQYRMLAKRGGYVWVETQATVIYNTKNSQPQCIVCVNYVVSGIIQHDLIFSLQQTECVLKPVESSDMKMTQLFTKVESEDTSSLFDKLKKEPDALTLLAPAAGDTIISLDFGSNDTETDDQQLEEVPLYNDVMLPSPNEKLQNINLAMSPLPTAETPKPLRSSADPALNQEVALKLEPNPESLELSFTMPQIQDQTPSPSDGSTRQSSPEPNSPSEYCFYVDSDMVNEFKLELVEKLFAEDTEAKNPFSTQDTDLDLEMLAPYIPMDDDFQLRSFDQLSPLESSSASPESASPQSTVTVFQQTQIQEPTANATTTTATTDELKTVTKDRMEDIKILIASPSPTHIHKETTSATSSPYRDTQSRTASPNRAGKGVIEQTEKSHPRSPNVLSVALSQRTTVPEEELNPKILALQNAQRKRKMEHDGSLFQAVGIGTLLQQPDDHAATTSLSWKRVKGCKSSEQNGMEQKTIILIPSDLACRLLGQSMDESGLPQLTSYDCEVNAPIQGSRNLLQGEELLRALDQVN

In assay [18] the target is Hepatocyte nuclear factor 6 (Homo sapiens) (UniProt Q9UBC0). As to the kind of experiment: ATG_HNF6_CIS: Attagene CIS-FACTORIAL HepG2 Assay for human Hepatocyte Nuclear Factor 6 (HNF6) (AID 2282952). Conditions: HepG2 Attagene cis-factorial HNF6 reporter transcription; actives raise or lower the signal. An outline of the steps:
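Transiently transfected HepG2 cells expressing cis-regulated reporter transcription units were exposed to chemical for 24 h in a 24-well format. Reporter transcript abundance was determined by fluorescence capillary electrophoresis.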

In assay [19] the target is Heat shock factor protein 1 (Homo sapiens) (UniProt Q00613). As to the kind of experiment: ATG_HSE_CIS: Attagene CIS-FACTORIAL HepG2 Assay for human Heat Shock Transcription Factor 1 (HSE) (AID 2282953). Conditions: HepG2 HSE cis-reporter, Attagene RNA transcription; actives raise or lower the signal. An outline of the steps: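 Read-out: fluorescence of reporter-specific RT-PCR fragments separated by capillary electrophoresis. HepG2 carrying transfected cis-element reporter units; 24 h dosing; activity fitted in both directions relative to DMSO baseline.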
Sequence of Heat shock factor protein 1 (Homo sapiens) (Q00613 whole entry, looked up, the tested form may be a part): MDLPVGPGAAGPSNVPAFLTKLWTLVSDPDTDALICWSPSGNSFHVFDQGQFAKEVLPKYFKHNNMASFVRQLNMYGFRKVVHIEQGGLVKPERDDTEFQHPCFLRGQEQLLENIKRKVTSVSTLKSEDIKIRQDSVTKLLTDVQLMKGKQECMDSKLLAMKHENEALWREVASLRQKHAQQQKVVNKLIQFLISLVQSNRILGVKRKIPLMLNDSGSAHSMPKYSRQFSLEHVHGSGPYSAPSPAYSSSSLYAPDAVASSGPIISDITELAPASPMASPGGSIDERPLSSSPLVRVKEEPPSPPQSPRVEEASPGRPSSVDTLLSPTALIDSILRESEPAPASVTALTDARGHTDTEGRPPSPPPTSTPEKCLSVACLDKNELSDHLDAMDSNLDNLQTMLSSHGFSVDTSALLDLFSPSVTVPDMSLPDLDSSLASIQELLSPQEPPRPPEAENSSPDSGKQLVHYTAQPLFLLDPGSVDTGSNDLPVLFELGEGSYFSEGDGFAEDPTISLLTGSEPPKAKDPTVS

Assay [20] is described as follows: ATG_MRE_CIS: Attagene CIS-FACTORIAL HepG2 Assay for human Metal Responsive Element (MRE) (AID 2282954). The conditions noted are these: HepG2 MRE cis-reporter transcription, Attagene multiplex; actives raise or lower the signal. An outline of the steps: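 Fluorescent reporter fragments separated by capillary electrophoresis give mRNA induction for the MRE unit after 24 h treatment of transfected HepG2 cells. Endogenous transcription-factor activity is read; DMSO serves as negative control and baseline.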

Sequence of Hepatocyte nuclear factor 3-beta (Homo sapiens) (Q9Y261 whole entry, looked up, the tested form may be a part): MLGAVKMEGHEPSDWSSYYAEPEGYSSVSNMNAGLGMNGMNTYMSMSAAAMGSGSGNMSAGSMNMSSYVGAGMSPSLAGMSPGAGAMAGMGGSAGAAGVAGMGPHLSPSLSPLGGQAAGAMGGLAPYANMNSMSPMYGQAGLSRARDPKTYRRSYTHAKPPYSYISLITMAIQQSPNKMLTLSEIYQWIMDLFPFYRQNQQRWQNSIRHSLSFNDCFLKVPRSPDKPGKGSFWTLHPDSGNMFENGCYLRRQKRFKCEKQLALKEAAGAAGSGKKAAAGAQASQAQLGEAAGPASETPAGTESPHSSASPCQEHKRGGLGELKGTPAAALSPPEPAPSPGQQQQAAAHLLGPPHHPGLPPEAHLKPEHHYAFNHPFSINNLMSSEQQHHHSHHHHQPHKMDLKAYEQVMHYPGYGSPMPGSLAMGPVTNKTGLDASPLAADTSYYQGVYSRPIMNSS
Sequence of Bile acid receptor (Homo sapiens) (Q96RI1 whole entry, looked up): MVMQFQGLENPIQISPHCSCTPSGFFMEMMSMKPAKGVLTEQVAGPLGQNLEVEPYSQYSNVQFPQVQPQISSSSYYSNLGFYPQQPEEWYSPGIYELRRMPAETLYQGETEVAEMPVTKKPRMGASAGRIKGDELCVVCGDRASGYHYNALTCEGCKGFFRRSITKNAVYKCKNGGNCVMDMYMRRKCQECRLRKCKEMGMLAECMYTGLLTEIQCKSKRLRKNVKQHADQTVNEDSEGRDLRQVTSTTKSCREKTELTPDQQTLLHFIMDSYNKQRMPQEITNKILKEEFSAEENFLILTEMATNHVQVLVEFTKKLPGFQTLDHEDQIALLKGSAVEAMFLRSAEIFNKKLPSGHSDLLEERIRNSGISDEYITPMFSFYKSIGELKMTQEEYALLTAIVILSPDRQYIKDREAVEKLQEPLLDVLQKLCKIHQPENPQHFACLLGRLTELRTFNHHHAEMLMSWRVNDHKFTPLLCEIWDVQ
Sequence of Transcription factor E2F1 (Homo sapiens) (Q01094 whole entry, looked up): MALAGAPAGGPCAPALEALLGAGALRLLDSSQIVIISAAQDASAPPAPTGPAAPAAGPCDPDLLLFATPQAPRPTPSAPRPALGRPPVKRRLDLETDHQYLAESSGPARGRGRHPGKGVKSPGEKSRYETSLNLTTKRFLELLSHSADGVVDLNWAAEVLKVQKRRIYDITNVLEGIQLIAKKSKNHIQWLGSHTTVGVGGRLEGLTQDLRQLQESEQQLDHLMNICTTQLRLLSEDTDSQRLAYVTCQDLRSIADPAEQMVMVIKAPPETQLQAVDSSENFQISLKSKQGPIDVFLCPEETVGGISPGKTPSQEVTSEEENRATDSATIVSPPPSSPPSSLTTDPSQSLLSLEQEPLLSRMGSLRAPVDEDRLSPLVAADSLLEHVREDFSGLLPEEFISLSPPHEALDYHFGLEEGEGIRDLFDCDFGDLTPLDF
Sequence of Hepatocyte nuclear factor 6 (Homo sapiens) (Q9UBC0 whole entry, looked up): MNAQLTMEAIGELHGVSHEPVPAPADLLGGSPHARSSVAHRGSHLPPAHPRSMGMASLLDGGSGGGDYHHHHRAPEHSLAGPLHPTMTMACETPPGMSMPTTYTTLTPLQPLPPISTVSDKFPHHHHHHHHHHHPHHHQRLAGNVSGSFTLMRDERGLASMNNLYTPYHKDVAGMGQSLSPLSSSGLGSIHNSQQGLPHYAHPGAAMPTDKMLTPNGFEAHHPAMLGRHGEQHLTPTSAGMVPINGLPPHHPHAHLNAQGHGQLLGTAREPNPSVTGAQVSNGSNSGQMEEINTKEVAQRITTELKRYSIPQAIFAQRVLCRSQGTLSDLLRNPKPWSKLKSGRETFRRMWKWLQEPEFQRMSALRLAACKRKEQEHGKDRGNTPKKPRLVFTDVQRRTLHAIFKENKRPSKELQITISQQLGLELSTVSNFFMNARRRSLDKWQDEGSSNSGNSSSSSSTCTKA

For the compound `CCCCCCCCCCCCCCCS(=O)(=O)Oc1ccccc1`, the call in assay [1], in assay [2], in assay [3], in [4], in assay [5] and in assay [6] was inactive. Besides, the compound was classed as inactive in [7], in assay [8], in assay [9], in [10], in assay [11] and in assay [12]. Also, the compound was classed as inactive in assay [13], in assay [14], in assay [15], in assay [16], in assay [17] and in assay [18]. In addition, the outcome in assay [19] and in assay [20] was inactive.

Take `CC(O)C(=O)O` (stereo unspecified): the call in assay [1], in assay [2], in assay [3], in assay [4], in assay [5] and in assay [6] was inactive. Also, the call in assay [7], in assay [8], in [9], in [10], in [11] and in assay [12] was inactive. Moreover, the result in [14], in [15], in [16], in assay [17], in [19] and in [20] was inactive.

On to `OCCC(F)(F)C(F)(F)C(F)(F)C(F)(F)C(F)(F)C(F)(F)F`, for which the AC50 in assay [1] was 136 µM (active); in [6], 33.9 µM (active) and 9.4 µM (active); in assay [12] it was 187 µM (active); in assay [14] it was 100 µM (active); in assay [15] it was 100 µM (active); in assay [19], 100 µM (active). Also, the AC50 in assay [20] was 147 µM (active). Moreover, the outcome in assay [1], in assay [2], in assay [3], in [4], in assay [5] and in assay [7] was inactive. The compound was classed as inactive in [8], in [9], in assay [11], in assay [12], in assay [14] and in assay [15]. Also, the outcome in assay [16], in [17], in assay [19] and in [20] was inactive.
